The results in this text go back to PubChem BioAssay (Tox21).

Molecules are shown by their SMILES. Several values for one entry are separate records, joined by “and”; a condition that tells them apart may be missing. Equal entries are not always repeated. Results filed as inconclusive are left out. A structure can be active in one record and inactive in another. Activity calls are given as the source filed them. Unless noted, the call rests on the fitted dose curve.

The nature of experiment [1]: Nuclear factor erythroid 2-related factor 2/antioxidant responsive element (Nrf2/ARE) small molecule agonists: qHTS cell viability counter screen in human keratinocytes (AID 1919968; active means well fitted curve in the direction sought with a large enough effect in the repeat runs; an effect the other way counts as inactive or inconclusive; further: nearly all actives have a fitted effect of over 55% in size; further: potency means the concentration at half of the fitted maximal effect). The method in brief: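 Seed 1,500 KeratinoSens cells per well, then incubate 5 h at 37 C/5% CO2. Add compounds in DMSO and incubate 23 h. Add CellTiter-Fluor, wait 1 h and read fluorescence.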
In general terms: Quantitative high-throughput screening tests each substance at several concentrations.

Experiment [2] concerns the target Gonadotropin-releasing hormone receptor (Homo sapiens) (UniProt P30968). As to the kind of experiment: Human gonadotropin-releasing hormone receptor (GnRHR) small molecule agonists, calcium flux assay in GnRHR-HEK293 cells (AID 1920063). Further: nearly all actives have a fitted effect of over 35% in size. Further: potency means the concentration at half of the fitted maximal effect. The method in brief: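 Cells: HEK293 stably expressing human GnRHR. Steps: overnight (18 h) culture, 1 h calcium dye loading at 37 C, compound addition, kinetic fluorescence read at 480/540 nm. Each compound tested at 15 concentrations in triplicate.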
On the technique in general: Calcium assays in cells follow changes in intracellular calcium, usually with a dye or a luminescent sensor.

A short description of experiment [3]: G protein-coupled receptor (GPCR) small molecule agonists, calcium flux assay: HEK293 wild type cell line counter screen (AID 1920065). Put shortly: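 Counter-screen of the Tox21 10K library for non-specific calcium release: dye-loaded cells received compounds in DMSO and were monitored by kinetic fluorescence (480/540 nm, 3 min). Fifteen concentrations, run in triplicate.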

A short description of experiment [4]: p53 small molecule agonists, cell-based qHTS assay with human liver microsomes: qHTS cell viability counter screen (AID 1963579). Further: nearly all actives have a fitted effect of over 45% in size. The method in brief: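 Metabolic activation used human liver microsomes and NADPH, both 0.5 mg/mL final, over 16 hours at 37 C on p53RE-bla cells (4,000/well). Cytotoxicity measured by CellTiter-Glo luminescence, 30 min at room temperature.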

Experiment [5] can be described thus: p53 small molecule agonists, cell-based qHTS assay: qHTS cell viability counter screen (AID 1963581). Further: nearly all actives have a fitted effect of over 45% in size. The method in brief: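 Cells: HCT-116 with p53 response element-driven beta-lactamase. Treatment: 16 h, 37 C, compounds in DMSO. Read: CellTiter-Glo luminescence after 30 min RT.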
Experiment [6] addresses 5-hydroxytryptamine receptor 2A (Homo sapiens) (UniProt P28223). As to the kind of experiment: 5-hydroxytryptamine receptor 2A (HTR2A) small molecule antagonists, cell-based qHTS assay (AID 1963586). Further: nearly all actives have a fitted effect of over 45% in size. The method in brief: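 Antagonist-mode intracellular calcium assay: DOI (4 nM) added after 5 min compound pre-incubation at room temperature to dye-loaded HTR2A-CHO cells. Fluorescence followed for 3 min, sampled every second.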

Experiment [7] shares this target. Put plainly: 5-hydroxytryptamine receptor 2A (HTR2A) small molecule agonists, cell-based qHTS assay (AID 1963587). Further: nearly all actives have a fitted effect of over 30% in size. Further: potency means the concentration at half of the fitted maximal effect. The method in brief: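 CHO cells stably expressing human HTR2A, plated 18 h, loaded with calcium dye 1 h at 37 C. Agonist mode: compounds added and intracellular calcium fluorescence recorded kinetically for 2 min at 1 sec intervals.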
Experiment [8] addresses Muscarinic acetylcholine receptor M1 (Homo sapiens) (UniProt P11229). Put plainly: Cholinergic receptor muscarinic 1 (CHRM1) small molecule antagonists, cell-based qHTS assay (AID 1963588). Further: nearly all actives have a fitted effect of over 40% in size. Further: potency means the concentration at half of the fitted maximal effect. The method in brief: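 CHRM1-CHO calcium-flux assay, antagonist mode. Cells were seeded 18 h, dye-loaded 1 h at 37 C and given compound for 5 min at RT, then acetylcholine was added at 50nM. FDSS fluorescence was read 3 min; 15 concentrations, three runs.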

Experiment [9] in a line: cAMP Responsive Elements (CRE) small molecule antagonists, cell-based qHTS assay (AID 1963591; active means well fitted inhibition curve with a large enough effect in the signal ratio in the repeat runs, not every such curve was filed as active; the % refers to the signal ratio). Put shortly:
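Antagonist mode: test compounds are co-incubated with the adenylyl cyclase activator NKH477 (0.25 uM final) on CRE-bla HEK293T cells for 3 h at 37 °C, followed by LiveBLAzer substrate loading.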

In experiment [10] the target is Beta-2 adrenergic receptor (Homo sapiens) (UniProt P07550). Put plainly: Adrenergic beta2 receptor (ADRB2) small molecule antagonists, cell-based qHTS assay (AID 1963592). Further: series mostly up to about 92 µM; nearly all actives have a fitted effect of over 50% in size. Put shortly: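 Cells (CHO, stable ADRB2 overexpression) incubated 18-20hr at 37C; compounds added from DMSO; agonist mix (1nM isoproterenol, 100uM IBMX, 25uM Ro-20-1724) added; 0.5hr RT; d2-cAMP and anti-cAMP-cryptate added; 1hr RT; 665/615 nm read.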
Beta-2 adrenergic receptor (Homo sapiens), sequence (P07550 whole entry, looked up): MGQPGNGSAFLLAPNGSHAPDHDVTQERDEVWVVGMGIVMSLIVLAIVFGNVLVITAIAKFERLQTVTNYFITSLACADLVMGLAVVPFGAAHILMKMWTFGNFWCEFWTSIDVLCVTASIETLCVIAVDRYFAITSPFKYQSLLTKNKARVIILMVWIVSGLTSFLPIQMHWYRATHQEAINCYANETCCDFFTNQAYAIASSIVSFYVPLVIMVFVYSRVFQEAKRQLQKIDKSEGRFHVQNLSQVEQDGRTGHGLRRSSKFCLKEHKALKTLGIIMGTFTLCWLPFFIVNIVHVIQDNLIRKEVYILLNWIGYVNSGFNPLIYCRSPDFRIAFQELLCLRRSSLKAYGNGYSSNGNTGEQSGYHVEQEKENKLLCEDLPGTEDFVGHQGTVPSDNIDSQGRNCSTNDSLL

The target is the same in experiment [11]. As to the kind of experiment: Adrenergic beta2 receptor (ADRB2) small molecule agonists, cell-based qHTS assay (AID 1963593).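 Further: CHO cells stably overexpressing human ADRB2.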 The method in brief:
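CHO cells stably over-expressing ADRB2 were plated overnight at 37C, then dosed with compounds plus a stimulation mix containing 100uM IBMX and 25uM Ro-20-1724 for 0.5hr at room temperature. cAMP was measured by HTRF competition, 1hr.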

For experiment [12], the target named is D(2) dopamine receptor (Homo sapiens) (UniProt P14416). As to the kind of experiment: Dopamine D2 receptor (DRD2) small molecule agonists, cell-based qHTS assay (AID 1963594). Further: nearly all actives have a fitted effect of over 35% in size. The method in brief: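 HEK293 cells stably expressing human DRD2, pre-treated with PDE inhibitor Ro20-1724 (0.1 mM final) and compound 10 min at room temperature, then stimulated with NKH477 (200nM […]) for 30 min. cAMP read by HTRF (665/620 nm).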
D(2) dopamine receptor (Homo sapiens), sequence (P14416 whole entry, looked up): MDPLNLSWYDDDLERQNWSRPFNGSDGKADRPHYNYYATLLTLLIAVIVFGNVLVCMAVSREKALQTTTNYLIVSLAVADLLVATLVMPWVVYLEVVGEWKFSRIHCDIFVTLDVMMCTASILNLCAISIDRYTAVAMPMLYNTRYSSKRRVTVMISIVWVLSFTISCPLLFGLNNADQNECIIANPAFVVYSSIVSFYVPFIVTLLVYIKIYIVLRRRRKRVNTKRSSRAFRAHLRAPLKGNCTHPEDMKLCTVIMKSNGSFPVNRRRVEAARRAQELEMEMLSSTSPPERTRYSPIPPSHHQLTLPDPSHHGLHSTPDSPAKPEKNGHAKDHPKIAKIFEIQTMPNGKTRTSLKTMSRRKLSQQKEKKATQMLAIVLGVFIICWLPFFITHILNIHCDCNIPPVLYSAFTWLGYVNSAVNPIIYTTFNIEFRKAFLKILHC

For experiment [13] the target is unchanged. Put plainly: Dopamine D2 receptor (DRD2) small molecule antagonists, cell-based qHTS assay (AID 1963595; active means well fitted inhibition curve with a large enough effect in the signal ratio in the repeat runs, with a control signal flat; the % refers to the signal ratio). Put shortly:
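HTRF cAMP read-out at 665 and 620 nm emission (340 nm excitation). Antagonist mode: compounds were tested against 12 nM quinpirole in DRD2-HEK293 cells, with 200 nM NKH477 raising cAMP and 0.1 mM Ro20-1724 blocking its breakdown.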

Experiment [14] can be described thus: p53 small molecule agonists, cell-based qHTS assay with rat liver microsomes: qHTS cell viability counter screen (AID 1963580). Further: nearly all actives have a fitted effect of over 45% in size. Further: potency means the concentration at half of the fitted maximal effect. The method in brief:
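Viability is assessed in parallel with the p53 reporter read: HCT-116 p53RE-bla cells receive compounds plus rat microsomes and NADPH (0.5 mg/mL final apiece), incubate 16 h at 37 C, and then CellTiter-Glo luminescence is recorded.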

Experiment [15] addresses Muscarinic acetylcholine receptor M1 (Homo sapiens) (UniProt P11229). Put plainly: Cholinergic receptor muscarinic 1 (CHRM1) small molecule agonists, cell-based qHTS assay (AID 1963589). Further: nearly all actives have a fitted effect of over 35% in size. Put shortly:
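Agonist-mode qHTS in CHO cells stably carrying human muscarinic M1. Intracellular calcium is tracked by fluorescence every second after compound transfer; each compound runs at 15 concentrations in three independent runs.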

Experiment [16] in a line: cAMP Responsive Elements (CRE) small molecule agonists, cell-based qHTS assay (AID 1963590). Put shortly:
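Agonist mode qHTS in CRE-bla HEK 293T cells: compounds dosed from DMSO for 3 h at 37 C/5% CO2, followed by LiveBLAzer B/G FRET substrate for 2 h at room temperature.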

Experiment [17] in a line: p53 small molecule agonists, cell-based qHTS assay with human liver microsomes (AID 1963577).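 Further: p53 response element beta-lactamase reporter cells with liver microsomes plus NADPH.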 The method in brief: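 With metabolic activation: human liver microsomes (0.5 mg/mL final) plus NADPH (0.5 mg/mL final) added alongside compounds to p53RE-bla cells; 16 h 37 C exposure; beta-lactamase read by LiveBLAzer fluorescence.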
Experiment [18] is described as follows: p53 small molecule agonists, cell-based qHTS assay with rat liver microsomes (AID 1963578). Put shortly: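 Metabolic activation by rat liver microsomes and NADPH, each 0.5 mg/mL final, added right after compounds to p53RE-bla reporter cells (4,000/well, plated 5 h earlier). 16 h at 37 C, then LiveBLAzer substrate for 2 h at room temperature in the dark; fluorescence read-out.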

Experiment [19] can be described thus: p53 small molecule agonists, cell-based qHTS assay (AID 1963582; active means well fitted activation curve with a large enough effect in the signal ratio in the repeat runs, not every such curve was filed as active; the % refers to the signal ratio). The method in brief: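 Quantitative HTS in p53RE-bla cells: after a 5 h settling period, compounds delivered in DMSO were left on cells for 16 h at 37 C, and reporter induction was measured as fluorescence following 2 h substrate loading.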
Experiment [20] deals with KiSS-1 receptor (Homo sapiens) (UniProt Q969F8). Put plainly: Human kisspeptin (KISS1R) small molecule agonists, calcium flux assay in KISS1R-HEK293 cells (AID 1920064; active means well fitted curve in the direction sought with a large enough effect in the repeat runs; an effect the other way counts as inactive or inconclusive). The method in brief: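 Cells plated and incubated 18 h; dye added, 1 h at 37 C; compounds in DMSO pinned in; signal read at 480/540 nm every second for 3 min. Each compound tested at 15 concentrations in triplicate.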
KiSS-1 receptor (Homo sapiens), sequence (Q969F8 whole entry, looked up): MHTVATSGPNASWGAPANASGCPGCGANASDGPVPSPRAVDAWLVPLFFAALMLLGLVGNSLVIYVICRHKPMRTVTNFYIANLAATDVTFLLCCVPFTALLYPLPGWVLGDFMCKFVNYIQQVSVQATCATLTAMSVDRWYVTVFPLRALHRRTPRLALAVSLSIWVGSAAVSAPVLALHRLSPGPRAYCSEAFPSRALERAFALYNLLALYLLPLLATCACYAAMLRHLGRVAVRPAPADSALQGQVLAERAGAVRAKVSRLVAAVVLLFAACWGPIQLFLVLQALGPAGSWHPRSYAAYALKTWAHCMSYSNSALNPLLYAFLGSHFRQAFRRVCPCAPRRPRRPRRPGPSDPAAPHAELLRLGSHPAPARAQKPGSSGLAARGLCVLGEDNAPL

5-hydroxytryptamine receptor 2A (Homo sapiens), sequence (P28223 whole entry, looked up): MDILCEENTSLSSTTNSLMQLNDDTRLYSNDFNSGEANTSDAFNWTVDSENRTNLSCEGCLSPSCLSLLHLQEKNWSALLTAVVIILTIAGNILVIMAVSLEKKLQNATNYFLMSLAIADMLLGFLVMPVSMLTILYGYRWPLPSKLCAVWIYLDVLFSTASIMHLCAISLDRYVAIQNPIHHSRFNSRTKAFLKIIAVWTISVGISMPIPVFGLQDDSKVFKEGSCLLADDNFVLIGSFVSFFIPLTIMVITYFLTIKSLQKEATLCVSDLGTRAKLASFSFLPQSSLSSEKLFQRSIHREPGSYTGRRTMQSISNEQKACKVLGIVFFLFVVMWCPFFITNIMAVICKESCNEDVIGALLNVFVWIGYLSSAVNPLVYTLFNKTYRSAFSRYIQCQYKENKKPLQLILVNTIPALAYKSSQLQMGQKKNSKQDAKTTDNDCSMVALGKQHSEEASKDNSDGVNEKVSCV
Gonadotropin-releasing hormone receptor (Homo sapiens), sequence (P30968 whole entry, looked up): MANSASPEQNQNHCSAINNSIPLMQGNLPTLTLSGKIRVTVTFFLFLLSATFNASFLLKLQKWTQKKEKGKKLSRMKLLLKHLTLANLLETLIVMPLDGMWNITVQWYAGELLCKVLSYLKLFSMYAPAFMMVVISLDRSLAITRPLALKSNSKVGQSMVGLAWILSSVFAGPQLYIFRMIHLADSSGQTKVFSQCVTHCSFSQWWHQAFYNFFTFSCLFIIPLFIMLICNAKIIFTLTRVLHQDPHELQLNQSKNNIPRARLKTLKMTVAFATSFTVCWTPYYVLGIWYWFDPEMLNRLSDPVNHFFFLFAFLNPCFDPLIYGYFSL
Muscarinic acetylcholine receptor M1 (Homo sapiens), sequence (P11229 whole entry, looked up): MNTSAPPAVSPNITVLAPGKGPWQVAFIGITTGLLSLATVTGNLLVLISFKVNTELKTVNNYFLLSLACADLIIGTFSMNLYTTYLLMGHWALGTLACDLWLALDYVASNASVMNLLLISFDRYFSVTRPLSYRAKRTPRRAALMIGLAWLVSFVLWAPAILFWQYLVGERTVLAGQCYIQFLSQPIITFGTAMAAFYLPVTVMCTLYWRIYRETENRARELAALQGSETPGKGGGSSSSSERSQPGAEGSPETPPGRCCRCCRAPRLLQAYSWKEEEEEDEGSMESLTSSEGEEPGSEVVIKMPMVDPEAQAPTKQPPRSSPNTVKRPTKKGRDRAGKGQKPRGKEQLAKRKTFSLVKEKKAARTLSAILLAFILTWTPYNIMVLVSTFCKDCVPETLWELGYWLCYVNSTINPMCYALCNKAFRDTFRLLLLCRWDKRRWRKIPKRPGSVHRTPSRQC

As to `CCCCCCCCCCCCCCCC[N+](C)(C)C`, the Potency was 61.1 µM (active) and 5.96 µM (active) in experiment [1]; 13.3 µM (active) and 30.9 µM (active) and 12 µM (active) in [2]; 18.8 µM (active) and 38.9 µM (active) in experiment [7]; 2.03 µM (active) and 840 nM (active) in experiment [8]. For the same compound, the Potency result in [3], in [4], in [5], in experiment [6], in [9] and in experiment [10] was “inactive” each time. The Potency result in experiment [11], in experiment [12] and in [13] was “inactive” each time.

On to `Cc1cc(Cl)ccc1N`, for which the Potency entry in [1], in experiment [2], in experiment [3], in experiment [4], in experiment [14] and in experiment [6] was “inactive” throughout. The Potency result in [7], in [8], in experiment [15], in experiment [16], in experiment [9] and in [10] was “inactive” each time. The Potency entry in experiment [12] and in [13] was “inactive” in each case.

On to `CCCCN(CCCC)N=O`, for which the Potency result in experiment [1], in experiment [2], in experiment [17], in experiment [18], in experiment [4] and in [14] was “inactive” throughout. For the same compound, the Potency result in experiment [19], in [6], in [7], in experiment [15], in experiment [16] and in experiment [9] was “inactive” each time. The Potency result in experiment [10], in experiment [11], in [12] and in experiment [13] was “inactive” in each case.

Take `Cl/C=C/CCl`: the Potency result in experiment [1], in experiment [20], in [3], in experiment [17], in [18] and in experiment [4] was “inactive” in each case. For the same compound, the Potency entry in experiment [14], in [5], in experiment [19], in experiment [6], in experiment [7] and in experiment [8] was “inactive” in each case. Further, the Potency entry in experiment [15], in experiment [16], in experiment [10] and in experiment [12] was “inactive” in each case.

Turning to `O=S(=O)(c1ccc(O)cc1)c1ccc(O)cc1`, the Potency result in [1], in experiment [20], in experiment [3], in experiment [17], in [18] and in [14] was “inactive” in each case. In addition, the Potency entry in experiment [5], in experiment [19], in experiment [7], in experiment [8], in experiment [15] and in experiment [9] was “inactive” throughout. For the same compound, the Potency result in [10], in experiment [11] and in experiment [13] was “inactive” each time.

Take `Oc1cc(Cl)c(Cl)cc1Cl`: the Potency result in experiment [1], in [20], in [3], in experiment [4], in [5] and in experiment [6] was “inactive” in each case. In addition, the Potency result in [7], in [8], in [15], in [9], in [10] and in experiment [12] was “inactive” in each case. Moreover, the Potency result in experiment [13] is “inactive”. The Potency in [14] is 40.5 µM (active) and inactive.

For the compound `COP(=S)(OC)Oc1ccc(SC)c(C)c1`, the Potency entry in experiment [1], in experiment [20], in experiment [3], in [17], in experiment [4] and in experiment [14] was “inactive” each time. Also, the Potency entry in [5], in experiment [6], in experiment [7], in experiment [8], in [15] and in [16] was “inactive” throughout. Also, the Potency entry in experiment [9], in experiment [10], in experiment [11], in experiment [12] and in [13] was “inactive” in each case.

Turning to `CCNCC`, the Potency entry in experiment [1], in experiment [20], in experiment [3], in experiment [4], in experiment [14] and in experiment [5] was “inactive” in each case. Besides, the Potency result in [6], in experiment [7], in [8], in experiment [15], in [16] and in experiment [9] was “inactive” in each case. The Potency entry in experiment [10], in [11], in [12] and in experiment [13] was “inactive” in each case.
